Screening results from PubChem BioAssay.
A selection: hits, their analogues and other compounds. The true share with any hit is near 8.1%.
ELG1 DNA repair = ELG1-dependent DNA repair inhibition; 330,000 tested, 2.3% active; Potency, µM (series often up to 46.1 µM), for inactives: top-dose activity change, negative = inhibition, hits mostly inhibitors; HEK293T ELG1-luciferase reporter, luminescence, 16 h; DNA damage induced by 5-fluorouridine; further: on the % scale 0 is the no-effect control and ±100 the full control effect; nearly all actives have a fitted effect of over 55% in size
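Reporter activity after DNA damage by 5-fluorouridine is monitored. Compound-treated cells incubate 16 hr at 37 °C, then ONE-Glo is added for 30 min before luminescence reading.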
MCF10A rereplic = DNA re-replication induction in MCF 10a cells; 350,000 tested, 2.9% active; Potency, µM (highest dose often 46.1 µM), without a hit: at the highest dose activity, positive = re-replication, actives largely listed as activators; MCF 10A DNA re-replication, Hoechst nuclear intensity, 48 h; AID 624296; further: % of control where 0% means no effect; nearly all actives have a fitted effect of over 50% in size
SW480 rerep = inducers of DNA re-replication in SW480 colon cancer cells; Potency, µM (titrated, usually from 46.1 µM), for inactives: top-dose re-replication activation, hits mostly activators; SW480 DNA re-replication, Hoechst DNA content imaging, 48 h; 340,000 tested, 1.8% active; AID 624297; further: % of control where 0% means no effect; nearly all actives have a fitted effect of over 55% in size
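Readout is total intensity of Hoechst-stained nuclei, excited at 405 nm and collected at 500-530 nm. Compound treatment lasted 48 hr at 37 C in 5% CO2 before staining.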
KB-3-1 cytotox = kills parental KB-3-1 adenocarcinoma cells | KB-3-1 viability, CellTiter-Glo ATP luminescence, 72 h | Potency, µM (highest dose often 46.1 µM), usual class: cytotoxic | 400,000 tested, 1.4% active | AID 1347075; further: on the % scale 0 is the no-effect control and ±100 the full control effect; nearly all actives have a fitted effect of over 60% in size
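Cells are dispensed, compounds pinned in, plates held at 37 °C for 72 h, then CellTiter-Glo is added and luminescence read after 10 minutes. Cell line: parental KB-3-1 in phenol-red-free DMEM, 10% FBS.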
KB-V1 MDR tox = kills drug-selected multidrug resistant KB-V1 cells. KB-V1 MDR cells viability, CellTiter-Glo, 72 h. Potency, µM (highest dose often 46.1 µM), hits mostly cytotoxic. 400,000 tested, 3.4% active; further: on the % scale 0 is the no-effect control and ±100 the full control effect; nearly all actives have a fitted effect of over 60% in size
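Potencies derive from concentration-effect curves fitted to normalized luminescence (CellTiter-Glo) of KB-V1 cells treated for 72 h at 37 degrees C in phenol-red-free DMEM containing 10% FBS.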
The depositor's hits bear a star; i = inactive; u = inconclusive; x = not tested or not shown; [ ] = another dose, or the depositor's remark. The call rests on the fitted dose curve; in most records, active means well fitted curve in the direction sought with a large enough effect; inconclusive means small, poorly fitted or top-dose-only effect, or another doubt; inactive means no such curve, though single readings can be large; an effect the other way counts as inactive or inconclusive. Potency means the concentration at half of the fitted maximal effect.

SMILES	ELG1 DNA repair	MCF10A rereplic	SW480 rerep	KB-3-1 cytotox	KB-V1 MDR tox
CCOC(=O)N1CCN(S(=O)(=O)c2ccc(OCC)cc2)CC1	0%	-1%	-2%	i	16µM*
COc1ccc(-c2csc3ncnc(N4CCN(c5ccccc5Cl)CC4)c23)cc1	13µM*	18µM*	u	u	u
O=C(CN1c2cccc3cccc(c23)S1(=O)=O)Nc1ccccc1Br	u	-1%	0%	i	u
Cn1nccc1NC(=O)CC1(CC(=O)O)CCCCC1	-3%	0%	-10%	i	i
COc1cc(CC(=O)OCc2cccc([N+](=O)[O-])c2)cc(OC)c1OC	9%	1%	-20%	i	u
COCc1c(C(=O)N2CCN(S(=O)(=O)c3ccccc3Cl)CC2)oc2ccccc12	10µM*	1%	1%	i	i
COC(=O)c1ccc(CO/N=C/c2ccccc2OC)cc1	u	12%	-1%	i	i
Cn1c(=O)n(Cc2ccccc2Cl)c(=O)c2c1[nH]c(=S)n2C	11%	4%	15%	i	i
C=C(C)Cc1c(C)c(C#N)c2[nH]c3ccccc3n2c1=O	21µM*	u	8%	u	u
Cc1noc(C)c1COC(=O)c1cccc(S(=O)(=O)N2CCCCCC2)c1	5.8µM*	u	4%	i	u
Cc1c(C(=O)NCc2cccc(C(F)(F)F)c2)sc(=O)n1Cc1cccc(F)c1	x	x	x	u	15µM*
COc1ccc(CC(=O)n2nc(-c3ccc(Cl)cc3)nc2NCc2ccco2)cc1	u	u	u	u	i
CC1=CC(C)(C)N(C(=O)CN2C(=O)c3ccccc3C2=O)c2ccccc21	1%	30%	-2%	i	u
O=C(O)c1cc2sccc2s1	-5%	u	7%[9.22 µM]	i	i
O=C(COC(=O)C12CC3CC(CC(Cl)(C3)C1)C2)N1CCCCC1	u	-11%	3%	i	i
COC(=O)C1=CN(C2CCCCC2)C=C(C(=O)OC)C1c1ccc2c(c1)OCO2	7%	13µM*	7.3µM*	i	i
CCn1cc(-c2cc(C(=O)O)c3ccccc3n2)c(C)n1	12%	-8%	-80%	i	i
CC1Cn2c(nnc2C23CC4CC(CC(C4)C2)C3)S1 (configuration not stated)	12%	15µM*	u	i	i
CCN(CC)c1ccc(/C=N/n2nnnc2N)c(O)c1	28%	u	u	16µM*	u
O=CN/N=C/c1c(O)ccc2ccccc12	21µM*	1%	18%	7.3µM*	u
COc1ccc(/C=N/Nc2nccnc2Cl)c(OC)c1	u	3%	5%	i	i
CN(C)c1ccc(/C=C2\Oc3ccc(C#Cc4cccc(N)c4)cc3C2=O)cc1	1%	4.6µM*	5.2µM*	u	i
CCN(CC(=O)Nc1ccc(OC)cc1)C(=O)c1cc(-c2cccs2)nn1-c1ccccc1	u	u	-4%	i	21µM*
COc1ccc(C)cc1Cn1nnc2ccccc21	11%	11%	12%[9.22 µM]	i	i
COC(=O)c1ccc(-c2nc3ccccc3[nH]2)cc1	u	-3%	x	u	18µM*
SMILES	ELG1 DNA repair	MCF10A rereplic	SW480 rerep	KB-3-1 cytotox	KB-V1 MDR tox
Cn1cc(/C=C(\C#N)C(=O)Nc2ccccc2O)c2ccccc21	8.2µM*	-19%	0%	i	i
CCOC(=O)c1cc(C#N)c(N2CCN(C(=O)c3ccccc3)CC2)nc1C(F)(F)F	u	-7%	15µM*	i	21µM*
COc1ccc(NC(=O)c2ccc3ccccc3c2OC)cc1	x	u	u	i	u
CN(C)c1ncc(S(=O)(=O)c2ccccc2)c(-c2ccccc2Cl)n1	-3%	-2%	1%	i	18µM*
CCc1ccc(CNC(=O)c2ccc(OC3CCN(C(=O)COC)CC3)cc2)nc1	-6%	-1%	-6%	i	i
COc1cc(C)ccc1OCC(=O)Nc1ccccc1N1CCOCC1	4%	19%	-6%	i	5.8µM*
O=C(c1ccc(F)cc1)N1CCCC(C(=O)N2CCN(c3ccccc3)CC2)C1 (configuration not stated)	-1%	0%	-12%	i	i
CN(C)S(=O)(=O)c1ccc(N2CCCC2)c(C(=O)Nc2ccccc2N2CCOCC2)c1	-7%	3%	7%	i	u
Cc1nnc(NC(=O)CSc2nnc(CCc3nc4ccccc4[nH]3)n2C)s1	0%	-5%	0%	i	i
Cc1oc(-c2cccc3ccccc23)nc1CN1CCN(c2ncnc3ccccc23)CC1	15µM*	u	0%	u	u
COC(=O)c1ccc(Oc2cc(C)nc(SC)n2)cc1	u	3.7µM*	19%	5.8µM*	4.6µM*
COc1ccc(CCNC(=O)c2ccc(CS(=O)(=O)c3ccc(Cl)cc3)o2)cc1OC	u	28%	u	i	2.6µM*
Cc1ccc(NC(=O)C2CCN(S(=O)(=O)c3ccc4c(c3)NC(=O)C(C)S4)CC2)cc1Cl (configuration not stated)	13µM*	-9%	-3%	u	u
COc1ccc2nc(NC(=O)c3cc(=O)c4ccccc4o3)sc2c1	x	x	x	i	i
O=C(NC1CCCCCCC1)c1ccc(F)c(S(=O)(=O)N2CCOCC2)c1	-5%	-4%	-6%	i	i
COc1ccc(C(=O)Nc2nc(C)c3cc4c(cc3n2)OCO4)cc1	9%	u	4%	i	i
COc1ccccc1CNC(=O)c1ccc2c(c1)nc(C)n2-c1ccccc1OC	x	x	x	i	i
CCOc1cc(/C=N\Nc2ccc([N+](=O)[O-])cc2)ccc1OCC(=O)Nc1ccc(C)c(C)c1	u	16µM*	u	i	i
CCOc1ccc(N(C)S(=O)(=O)c2ccc3[nH]cc(C(=O)NCC4CCCO4)c(=O)c3c2)cc1 (configuration not stated)	23µM*	7%	-2%	i	i
CC1CCc2c(sc(NC(=O)CCc3nc4ccccc4c(=O)[nH]3)c2C#N)C1 (configuration not stated)	12%	-6%	-7%	i	u
